Screening data deposited in PubChem by National Center for Advancing Translational Sciences (NCATS).
JMJD2A Tudor inh = inhibitors of human JMJD2A Tudor domain; O75164; AlphaScreen JMJD2A-Tudor / H3K4me3 peptide binding; Potency, µM (series often up to 114 µM), hits mostly inhibitors; 390,000 tested, 4.4% active; AID 504339; further: nearly all actives have a fitted effect of over 50% in size
G9a block = blocks human histone lysine methyltransferase G9a; G9a H3K9 monomethylation, AlphaScreen, 2 h; Potency, µM (titrated, usually from 102 µM), actives largely listed as inhibitors; 350,000 tested, 8.8% active; further: nearly all actives have a fitted effect of over 75% in size
Target sequence (Q96KQ7 913-1193 limits assumed): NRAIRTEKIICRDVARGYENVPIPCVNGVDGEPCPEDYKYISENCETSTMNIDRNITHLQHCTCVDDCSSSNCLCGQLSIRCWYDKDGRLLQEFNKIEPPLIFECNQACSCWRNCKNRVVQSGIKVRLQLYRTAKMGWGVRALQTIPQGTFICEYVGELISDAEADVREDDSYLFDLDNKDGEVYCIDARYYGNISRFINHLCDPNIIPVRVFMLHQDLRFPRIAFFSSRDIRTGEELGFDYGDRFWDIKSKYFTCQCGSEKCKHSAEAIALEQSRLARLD
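AlphaScreen detection with an anti-monomethyl H3K9 antibody quantified product after a 2 h room-temperature reaction containing 500 nM biotinylated H3K9 peptide, 20 µM SAM and 20 nM enzyme, which had been preincubated 15 min with compound.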
BAZ2B inh = inhibitors of human BAZ2B bromodomain. Potency, µM (series often up to 114 µM), hits mostly inhibitors. AID 504333. 360,000 tested, 4.4% active. Q9UIF8. AlphaScreen BAZ2B-H3K14Ac peptide displacement; further: nearly all actives have a fitted effect of over 60% in size
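Protein-peptide AlphaScreen: BAZ2B 50 nM, b-H3K14Ac 50 nM, 1x PBS pH 7.4 + 0.01% Tween-20. Preincubation 30 min RT; cpd 30 min RT (top 110 uM); beads 20 min RT, light-protected.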
HP1b binding inh = inhibitors of HP1-beta chromodomain binding to methylated histone tails. P83916. AlphaScreen HP1-beta / biotin-H3K9me3 peptide binding. Potency, µM (highest dose often 114 µM), most hits filed as inhibitors. 390,000 tested, 0.56% active. AID 540317; further: nearly all actives have a fitted effect of over 70% in size
Target sequence (P83916 whole entry, looked up): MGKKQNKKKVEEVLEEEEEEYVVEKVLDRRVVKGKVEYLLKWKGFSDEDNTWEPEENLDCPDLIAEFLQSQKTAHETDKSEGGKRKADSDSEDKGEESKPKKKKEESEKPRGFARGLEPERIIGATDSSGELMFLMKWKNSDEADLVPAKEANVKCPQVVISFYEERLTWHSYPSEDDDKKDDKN
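Compound inhibition of the preformed complex between 50 nM HP1-beta and 50 nM biotinylated H3K9me3 peptide was read by AlphaScreen. Buffer was PBS pH 7.4 with 0.01% Tween-20. Incubations ran 30 min at room temperature, with 10 ug/mL donor/acceptor beads.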
Sfp PPTase inh = blocks B. subtilis Sfp PPTase activity; Q9F4F7; Biochemical Sfp PPTase activity, qHTS; AID 1490; Potency, µM, hits mostly inhibitors; 310,000 tested, 3.5% active;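 further: the enzyme is Sfp with the accession as filed and its product quenches rhodamine fluorescence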
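Buffer: 50 mM Hepes-Na pH 7.6, 10 mM MgCl2, 0.01% Nonidet P-40, 0.01% BSA. Enzyme 15 nM, pre-exposed to compound 15 min; substrates then added and fluorescence change tracked over 30 min.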
Numbers stand for hits; i = inactive; ? = inconclusive; nt = no result shown; ! = not active in a repeat; [ ] = remark or other dose. Shown are actives, neighbours in structure and some others; about 12% of the full set was active somewhere. The call rests on the fitted dose curve; in most records, active means well fitted curve in the direction sought with a large enough effect; inconclusive means small, poorly fitted or top-dose-only effect, or another doubt; inactive means no such curve, though single readings can be large; an effect the other way counts as inactive or inconclusive.

SMILES	JMJD2A Tudor inh	G9a block	BAZ2B inh	HP1b binding inh	Sfp PPTase inh
COc1cccc(C2NC(CCSC)(C(=O)O)C3C(=O)N(C(C)C)C(=O)C23)c1O (stereo unspecified)	i	?	40µM	i	?
Cc1c(C(=O)NCc2cccc(Cl)c2)sc2nc3n(c(=O)c12)CCCC3	79µM	16µM	18µM	i	nt
CCc1ccc(NS(=O)(=O)c2ccc3oc(=O)c4ncn(CC)c4c3c2)cc1	i	10µM	?	i	nt
CCc1nnc(NC(=O)c2cc(OC)c(OC)cc2[N+](=O)[O-])s1	i	nt	i	i	i
O=C(Nc1sc2c(c1C(=O)NCc1ccco1)CCCC2)c1cc(=O)c2cc(Cl)ccc2o1	i	i	i	i	nt
O=C(N/N=C\c1ccncc1)c1ccc(Br)s1	i	i	i	i	i
Cc1cccc(N2C(=O)CS(=O)(=O)C23C(=O)N(C)c2ccccc23)c1 (stereo unspecified)	i	i	i	i	nt
Oc1ccc(Br)cc1-c1cc(-c2ccccc2)n[nH]1	i[11.4 µM]	i	i	i	i
CCC(=O)N(C1=C(NC(C)C)C(=O)c2ccccc2C1=O)C(C)C	i	45µM	i	i	i
COc1ccc(S(=O)(=O)N2CCN(Cc3ccccc3[N+](=O)[O-])CC2)cc1	3.2µM	nt	nt	?	nt
COc1ccc2c(c1)c1c(c(=O)n(-c3cccc(C)c3)c(=O)n1CC(=O)N1CCCC1)n2C	i	?	?	i	nt
S=c1[nH]nc(-c2ccc(Cl)cc2Cl)n1Cc1ccccc1	12.6µM	?	i	?	?
CC(=O)/C(=N/Nc1ccc([N+](=O)[O-])cc1)N1CCCc2ccccc21	?	22µM	?	?	i
COc1ccc(S(=O)(=O)NCc2ccccn2)cc1NC(=O)c1ccc(Cl)cc1	3.5µM	i	i	i	nt
CC[n+]1c(/C=C/c2c[nH]c3ccccc23)ccc2cc(C)ccc21	?	35.5µM	?	i	?
COc1ccccc1N1CCN(C2CC(=O)N(c3ccc(F)cc3)C2=O)CC1 (stereo unspecified)	i	i	i	i	i
O=C(Cn1ncn2nc(-c3ccccc3)cc2c1=O)NCc1ccccn1	i	i	i	i	i
Cc1nc2c(C)cccn2c1/C(O)=C1\C(=O)C(=O)N(CCN2CCOCC2)C1c1ccncc1 (stereo unspecified)	5.62µM	i[12.7 µM]	79.4µM	?	i
CCOC(=O)c1ccc(NC(=O)CSc2nnc(CCc3ccc(C)o3)n2-c2ccccc2)cc1	i	45µM	i	i	16µM
O=C(CSc1nc(=O)[nH]c2c1CCC2)NCc1ccc(F)cc1	i	i	i	i	nt
COc1ccc(OC)c(-c2nnc(NC(=O)C(C)Sc3nncn3C)s2)c1 (stereo unspecified)	i	31.6µM	i	i	?
O=C(c1ccc(Cn2c(=S)[nH]c3ccc(N4CCOCC4)cc3c2=O)cc1)N1CCN(c2ccc(F)cc2)CC1	i	i	i	i	i
CCc1nn2c(=O)c(S(=O)(=O)Nc3ccc(Br)cc3F)c(C)nc2s1	i	i	i	i	nt
COC(=O)c1cc2oc3ccccc3c2n1Cc1ccc(Cl)cc1	i	i	i	i	nt
Cc1ccc(CN2C(=O)c3ccccc3Sc3ccc(C(=O)N4CCOCC4)cc32)cc1	i	i	i	i	nt
SMILES	JMJD2A Tudor inh	G9a block	BAZ2B inh	HP1b binding inh	Sfp PPTase inh
COc1ccc(CCN2CC(C(=O)Nc3ccccc3F)CC2=O)cc1OC (stereo unspecified)	i	i[2.33 µM]	i	i	nt
O=c1nc2ccccc2c(NS(=O)(=O)c2ccc(Cl)cc2)n1-c1ccccc1	56µM	i[12.7 µM]	i	i	i
COc1ccc(-c2noc(CNC(=O)c3ccccc3Br)n2)cc1	i	i	i	i	nt
N/C(COc1ccc(C(=O)O)cc1)=N\O	i	50.1µM	?	i	i
COc1ccc(NS(=O)(=O)c2ccc3oc(=S)[nH]c3c2)cc1	i[11.4 µM]	35µM	i	i	i
C#CCOCCOCCOCCNc1nc(N2CCN(C(=O)[C@H](CCCN=C(N)N)n3cc(C(N)[C@@H](C)CC)nn3)CC2)nc(N2CCN(C(=O)[C@H](CCC(=O)O)n3cc([C@@H](N)[C@H](C)CC)nn3)CC2)n1 (stereo partly specified)	?	nt	nt	i	nt
O=C(CNC(=O)c1ccco1)Nc1ccc(N2CCCCCC2)cc1	?	?	?	i	nt
COc1ccc([C@]23Cc4ccccc4C(O2)C2=C(CC(C)(C)CC2=O)O3)cc1	nt	i[2.33 µM]	?	nt	i
O=C(CSc1nnnn1C1CCCCC1)Nc1ccccc1F	i	nt	i	i	i
COc1cnc(-c2ccccn2)nc1Sc1ccc(Cl)cc1	?	i	i	i	i
CCc1ccc(NC(=O)Nc2cn(C)c(=O)c3ccccc23)cc1	i	10µM	i	i	nt
Cc1cc(C2CCCCC2)n(O)c(=O)c1	?	i	79µM	i	i
C=C(C)C(=O)OCC1CN2C(CCC(C)C2c2ccc(Br)cc2)C(=O)O1 (stereo unspecified)	nt	nt	nt	nt	i
CC(CC(=O)Nc1cccnc1)c1ccccc1 (stereo unspecified)	i	i	i	i	i
O=C(c1ccc(Cn2cnnn2)cc1)N1CCCC(Nc2ccc(F)c(F)c2)C1 (stereo unspecified)	i	i	i	i	i
COCCCN1C(=O)/C(=C/c2ccc(CNS(=O)(=O)c3ccccc3)o2)C(C(=O)OC)=C1C	56µM	28µM	i	i	14µM
CCOC(=O)C1=C(COC(=O)CNS(=O)(=O)c2c(F)cc(F)cc2Br)NC(=O)NC1C (stereo unspecified)	i	nt	nt	i	nt
CCOc1ccc(NC(=O)c2c(NCc3cccs3)sc3c2CCCCC3)cc1	?	8.91µM	?	i	nt
CCN1C(=NCCN2CCOCC2)N[C@@H](c2ccccc2)C(C(=O)OC)=C1C	?	50µM!	?	i	i
CCNC(=S)NNC(=O)CSc1nc2ccccc2[nH]1	i	44.7µM	i	i	i
Cc1ccc(CNc2ccc(N3CCOCC3)cc2)cc1	45µM	28µM	32µM	?	i
CN(C(=O)COC(=O)C1CCN(S(=O)(=O)c2c(Cl)cccc2Cl)CC1)C1CCCCC1	i	40µM	i	i	nt
Nc1ccc2c(c1)Cc1cc(N)c(Br)cc1-2	50.1µM	nt	nt	?	nt
